# Bioassay records as filed in PubChem.
# In the library only some 3.8% were active in any assay of this set; here they are far more common.
# DSG3 Ab inh – inhibitors of pemphigus antibody binding to DSG3, primary screen, biochemical, bead-based, flow cytometry, scFv-GFP | Desmoglein-3 (Homo sapiens), P32926 | DSG3-coupled beads, scFv-anti-DSG3-GFP binding; hits give low values | binding (percent of control), % at 10 µM | 0.48% of 310,000 active | AID 588358, 2011;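 active = binding more than 3 SD below its plate's average and above zero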;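 also: hits lower antibody fragment binding to DSG3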
# pPAFAH FP inh – pPAFAH enzyme inhibitors, primary screen, biochemical, fluorescence polarization, human | recombinant pPAFAH, FP-rhodamine probe fluorescence polarization | Platelet-activating factor acetylhydrolase (Homo sapiens), Q13093 | 1.5% of 330,000 active | inhibition, % at 3.39 µM;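 active = inhibition above the mean inhibition across the screen plus 3 SD, cut at about 25% in these data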;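 also: inhibitors block binding of the rhodamine activity-based probe so polarization drops; 0% = enzyme with DMSO and 100% = wells lacking pPAFAH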
# PAFAH1B2 inh – PAFAH1B2 enzyme inhibitors, primary screen, biochemical, fluorescence polarization, human | inhibition, % at 3.39 µM | AID 492953, 2010 | 1.2% of 340,000 active | recombinant PAFAH1B2, FP-rhodamine activity probe;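 active = inhibition above the mean of all tested compounds plus 3 SD, cut at about 24% in these data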;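 also: 0% = enzyme with DMSO and 100% = wells lacking PAFAH1B2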
# Target sequence (P68402 whole entry, looked up): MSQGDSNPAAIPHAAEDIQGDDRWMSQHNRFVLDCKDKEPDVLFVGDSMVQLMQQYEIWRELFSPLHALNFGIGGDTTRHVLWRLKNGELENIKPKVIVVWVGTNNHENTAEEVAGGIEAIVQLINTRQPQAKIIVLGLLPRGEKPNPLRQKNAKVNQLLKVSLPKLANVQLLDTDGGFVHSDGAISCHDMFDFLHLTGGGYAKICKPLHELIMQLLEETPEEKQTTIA
# PAFAH1B3 FP inh – PAFAH1B3 enzyme inhibitors, primary screen, biochemical, fluorescence polarization, human | recombinant PAFAH1B3, FP-rhodamine probe | 0.28% of 340,000 active | inhibition, % at 3.39 µM | Platelet-activating factor acetylhydrolase IB subunit alpha1 (Homo sapiens), Q15102;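 active = inhibition above the screen-wide average of all tested compounds plus 3 SD, cut at about 25% in these data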;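 also: 0% = enzyme with DMSO only and 100% = wells lacking PAFAH1B3 protein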
# Target sequence (Q15102 whole entry, looked up): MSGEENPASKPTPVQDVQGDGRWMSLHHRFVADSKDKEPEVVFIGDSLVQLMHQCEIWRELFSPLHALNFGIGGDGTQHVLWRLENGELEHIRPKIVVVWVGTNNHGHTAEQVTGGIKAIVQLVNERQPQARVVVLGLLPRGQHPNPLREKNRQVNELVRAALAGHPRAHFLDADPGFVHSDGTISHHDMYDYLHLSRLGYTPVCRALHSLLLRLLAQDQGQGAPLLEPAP
# PfM18AAP inh – PfM18AAP inhibitors, malaria aminopeptidase, primary screen, biochemical, QFRET, recombinant enzyme. M18 aspartyl aminopeptidase (Plasmodium falciparum 3D7). H-Glu-NHMec fluorogenic cleavage. inhibition, % at 7.35 µM. 1.2% of 290,000 active;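 active = inhibition above the campaign mean inhibition over all tested compounds plus 3 SD, cut at about 28% in these data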;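 also: 0% = plate median of test compound wells and 100% = 2 mM ZnCl2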
# PAFAH2 FP inh – PAFAH2 enzyme inhibitors, primary screen, biochemical, fluorescence polarization, human. recombinant PAFAH2, FP-rhodamine activity probe. Platelet-activating factor acetylhydrolase 2, cytoplasmic (Homo sapiens), Q99487. AID 492956, 2010. 0.99% of 340,000 active. inhibition, % at 3.39 µM;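 active = inhibition above the mean over all tested compounds plus 3 SD, cut at about 30% in these data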;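 also: inhibitors block probe labeling of enzyme so polarization drops; 0% = enzyme with DMSO and 100% = wells lacking PAFAH2 protein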
# * marks the source's active call; other numbers are inactive results; . = no result shown.
SMILES,DSG3 Ab inh,pPAFAH FP inh,PAFAH1B2 inh,PAFAH1B3 FP inh,PfM18AAP inh,PAFAH2 FP inh
O=C(Nc1ccccn1)C1CCN(C(=O)c2ccc(Cl)cc2)CC1,104,.,.,.,.,.
CSc1ccccc1C(=O)C1CCCN(S(=O)(=O)c2c(C)noc2C)C1 (centres undefined),107,6,3,13,0,-2
O=C(COC(=O)c1cccnc1Cl)NC1CCCc2ccccc21 (centres undefined),109,2,14,8,.,27
O=C(c1cccnc1)N1CCN(S(=O)(=O)c2cccc(Cl)c2)CC1,103,.,2,3,2,-1
COc1ccccc1NC(=O)CC1S/C(=N/N=C(\C)C2CCCCC2)NC1=O (centres undefined),107,6,-1,3,-12,2
COc1cccc(/C=C/C(=O)NCc2ccc(S(N)(=O)=O)cc2)c1,103,7,-1,5,0,2
O=Cc1cn(-c2ccccc2)nc1-c1ccc(F)cc1,111,-5,5,7,-1,5
Cc1ccc2[nH]c3ccccc3c(=O)c2c1,92,-3,2,13,-6,-8
O=C(NNC(=O)c1ccc(Br)s1)NC1CCCCC1,114,.,5,0,28*,-5
O=C1NN(c2ccccc2)C(=O)/C1=C/c1ccc(Sc2ccc(Cl)cc2)o1,84,23,29*,5,-6,13
CC(C)(C)OC(=O)NCCCCC1=CC2=CC(=O)C(C)(OC(=O)c3cnc4ccccc4n3)C(=O)C2=CO1 (centres undefined),.,42*,.,.,.,.
O=C(c1cnn(C(=O)COc2ccc(Cl)cc2)c1)c1ccccc1O,108,1,7,6,30*,5
CCOc1ccc(N2C(=O)C(Cl)=C(N3CCOCC3)C2=O)cc1,108,8,2,5,29*,1
CCc1c(C)nc2ncnn2c1NCCc1ccc(Cl)cc1,115,2,13,4,-1,-11
CCOC(=O)N1CCC2(O)CCCCC2C1c1ccc(F)cc1 (centres undefined),86*,1,11,3,-8,-2
Cc1ccc(CN2C(=O)C(=O)N(CC(N)=O)C2=O)cc1,96,0,0,6,-9,-8
O=C(NNC(=O)C(c1ccccc1)c1ccccc1)c1ccccc1O,102,.,.,.,.,.
CN(C(=O)CSc1nnc(C2CC2)n1-c1ccccc1)C1CCS(=O)(=O)C1 (centres undefined),102,0,3,-1,.,-9
CCOc1ccccc1NC1=NCC(=O)N1Cc1ccc(F)cc1,107,32*,0,-3,0,0
CN=c1scc(-c2ccccc2F)n1/N=C/c1ccc(O)c(O)c1O,89,.,-5,7,31*,3
COC(=O)c1ccc(-n2cc(-c3ccc(OC)cc3)[nH]c2=S)cc1,123,6,1,3,28*,1
CCOc1cc(CNCCSc2nnnn2C)cc(Br)c1OCc1ccccc1F,110,25*,3,4,-6,4
CC(=O)Nc1ccc(NC(=O)c2nc(-c3ccccc3)oc2C)cc1,107,-2,0,5,-6,9
CC(=O)N1c2ccccc2Oc2cc3ccccc3cc21,99,20,-4,-1,0,9
O=C(O)c1cc2ccc3cccc4ccc(c1)c2c34,108,2,1,-1,-2,5
SMILES,DSG3 Ab inh,pPAFAH FP inh,PAFAH1B2 inh,PAFAH1B3 FP inh,PfM18AAP inh,PAFAH2 FP inh
COc1cccc(CC(=O)NN2C(=O)NC3(CCCCC3)C2=O)c1,104,0,3,16,.,-6
CCOC(=O)c1ccc(NC(=S)N2CCN(S(C)(=O)=O)CC2)cc1,57*,4,7,-6,-25,8
Cc1ccc(S(=O)(=O)Nc2nc(C)cc(NCCN)n2)cc1,113,3,1,14,4,5
COc1ccc(-c2cc3ccccc3oc2=O)cc1NC(=O)c1ccc([N+](=O)[O-])o1,92,25*,4,2,-1,6
Cc1cc(C(=O)OCC(=O)Nc2sc3c(c2C#N)CCC(C)C3)c2ccccc2n1 (centres undefined),86,25*,-1,1,19,0
CC(=O)Nc1ccc(NC(=O)C(C)OC(=O)C2CCN(S(=O)(=O)c3ccc4c(c3)OCCO4)CC2)cc1 (centres undefined),122,0,3,6,.,12
CCOc1ccc(NC(=O)c2cc3n(n2)C(C(F)(F)F)CC(c2ccco2)N3)cc1 (centres undefined),109,33*,-2,1,6,4
CCOc1ccc(C(=O)COC(=O)Cn2[nH]c(=O)c3ccccc3c2=O)cc1,100,.,.,.,.,.
O=C(COC(=O)c1sc2cc(F)ccc2c1Cl)Nc1ncc(Cl)cc1Cl,81,31*,-4,-11,-10,-13
Nc1c(C(=O)N2CCOCC2)sc2nc3c(cc12)CCCC3,96,2,-1,7,31*,3
CCOc1ccc(OCCC(=O)OCC(=O)Nc2ccc(Cl)cn2)cc1,96,25*,2,2,.,1
O=C1C=CC(n2cc(F)c(=O)[nH]c2=O)O1 (centres undefined),107,.,.,.,.,.
N#C/C(=C\c1c[nH]c2ccccc12)C(=O)NC1CCCC1,103,4,-3,1,13,-2
O=[N+]([O-])c1cccc(SSc2cccc([N+](=O)[O-])c2)c1,76,.,2,4,.,4
CC(C)c1cc(C(F)(F)F)n2nc(C(=O)Nc3ccc(-n4cnnn4)cc3)cc2n1,89,-2,-4,2,-6,2
CCOC(=O)c1ccc(N/C=C/C(=O)c2ccc(OC)c(OC)c2)cc1,93,3,2,6,0,3
COc1ccccc1NC(=O)c1ccc(S(=O)(=O)NCc2ccco2)cc1,80,1,-1,4,0,1
S=C(NCCc1ccc(Cl)cc1)NC1CCCCC1,.,-9,34*,4,4,2
COC(=O)c1[nH]c2ccc(Cl)cc2c1NC(=O)c1ccccc1[N+](=O)[O-],91,1,0,4,3,1
O=C(COC(=O)c1cccc(S(=O)(=O)N2CCCC2)c1)NCc1ccccc1,100,5,-2,4,-4,22
O=C(C1CCCCC1)N1CCN(S(=O)(=O)c2ccc(Cl)cc2)CC1,107,4,27*,2,6,-4
CCOC(=O)CC(=O)NC(CC(=O)OC)c1ccc(C(C)C)cc1 (centres undefined),96,0,29*,6,2,6
